Bioassay records from PubChem BioAssay.
Shown are actives, neighbours in structure and some others; about 1.2% of the full set was active somewhere.
TrxR1 inh: inhibitors of rat thioredoxin reductase 1. O89049. recombinant rTrxR1, NADPH fluorescence consumption, selenite substrate. Potency, µM (titrated, usually from 114 µM), without a hit: at the highest dose activity change, negative = inhibition, usual class: inhibitors. 390,000 tested, 1% active. AID 588453; further: nearly all actives have a fitted effect of over 65% in size
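Rat TrxR1 (90 nM in the dispensed reagent) was pre-reduced with 400 uM NADPH for 5 min at room temperature, then incubated with compound for 15 min. After 400 uM selenite was added, NADPH fluorescence (Ex 340/Em 450 nm) was followed for 8 min.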
GALK inh: galactokinase (human) inhibition. Purified GALK, Kinase-Glo residual ATP luminescence. Potency, µM (top dose mostly 57.5 µM), inactives show at the highest dose activity change, negative = inhibition, most hits filed as inhibitors. 270,000 tested, 0.007% active. AID 1868
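Luminescence from leftover ATP (Ultra-Glo luciferase/luciferin) served as read-out after a 1 h room-temperature reaction of 5 nM GALK with 35 uM ATP and 100 uM galactose.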
NPSR antagonist: blocks cAMP signaling of the human neuropeptide S receptor | CHO-NPSR cells, cAMP TR-FRET, antagonist mode | Q6W5P4 | 220,000 tested, 1% active | Potency, µM (series often up to 38.3 µM), for the others: at the highest dose activity change, negative = inhibition, usual class: inhibitors | AID 1461; further: nearly all actives have a fitted effect of over 50% in size
Target sequence (Q6W5P4 whole entry, looked up): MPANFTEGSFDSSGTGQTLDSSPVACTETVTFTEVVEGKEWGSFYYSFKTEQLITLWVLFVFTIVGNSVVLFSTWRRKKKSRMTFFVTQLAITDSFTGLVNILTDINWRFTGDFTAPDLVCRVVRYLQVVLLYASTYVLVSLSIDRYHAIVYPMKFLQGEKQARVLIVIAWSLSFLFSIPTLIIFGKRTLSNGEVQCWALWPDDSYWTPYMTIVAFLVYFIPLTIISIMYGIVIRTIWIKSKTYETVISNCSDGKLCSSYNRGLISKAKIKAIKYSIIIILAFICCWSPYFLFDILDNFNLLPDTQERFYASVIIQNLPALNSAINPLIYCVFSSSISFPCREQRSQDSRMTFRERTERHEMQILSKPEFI
TrxR1 substrate: is turned over as a substrate by rat TrxR1; O89049; purified TrxR1 substrate turnover, NADPH consumption readout; Potency, µM (doses to about 114 µM), without a hit: at the highest dose activity change, negative = substrate turnover; 390,000 tested, 0.01% active; AID 588456; further: nearly all actives have a fitted effect of over 50% in size
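Rat TrxR1, dispensed at 90 nM, was prereduced with 400 uM NADPH (final) for 5 min at ~22 deg C, then incubated with compound 15 min before 400 uM selenite. A first-read NADPH fluorescence drop versus no-compound background flagged substrates.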
Numbers without * were called inactive; ? = inconclusive; nt = not tested or not shown; [ ] = dose if it differs, or a comment. The call rests on the fitted dose curve; in most records, active means well fitted curve in the direction sought with a large enough effect; inconclusive means small, poorly fitted or top-dose-only effect, or another doubt; inactive means no such curve, though single readings can be large; an effect the other way counts as inactive or inconclusive. On the % scale 0 is the no-effect control and ±100 the full control effect; potency means the concentration at half of the fitted maximal effect.

SMILES | TrxR1 inh | GALK inh | NPSR antagonist | TrxR1 substrate
Cc1ccccc1N/N=C/c1sc(=O)n(Cc2cccc(C(=O)O)c2)c1Cl | 50µM* | 2% | -48% | 1%
COc1ccc(C(=O)CCS(=O)(=O)c2ccc(C)cc2)cc1OC | 2.2µM* | -2% | nt | 7%
COc1ccccc1-c1noc(-c2ccc(N3CCC(C)CC3)c([N+](=O)[O-])c2)n1 | 2% | nt | nt | -2%
O=C(CN1C(=O)NC2(CCCCC2)C1=O)Oc1ccc2ccc(=O)oc2c1 | 50µM* | nt | nt | 379%
Cc1cccc(OCCOc2ccccc2C=C(C#N)C#N)c1 | 2.8µM* | 0% | -46% | 1%
COC(=O)C1=C(O)/C(=C\c2cc(C)n(-c3ccccc3F)c2C)N=C1C | 16µM* | 0% | -24% | -1%
COCCn1c(SCC(=O)c2ccc3c(c2)OCCO3)nnc1-c1ccoc1C | 45µM* | -2% | -15%[46.1 µM] | -5%
Cc1cc(N/N=C/c2ccc(N(C)C)cc2)nc(NCc2ccccc2)n1 | 32% | -1% | 10µM* | 30%
CC1(C)Cc2c(C#N)c(N3CCCC3)nc(-c3ccco3)c2CO1 | nt | 1% | -13%[46.1 µM] | nt
COc1ccc(NC(=O)c2noc3c2CCC3)cc1 | -25%[57.1 µM] | -1% | -13%[46.1 µM] | -4%[57.1 µM]
CCOC(=O)CSc1[nH]c2cc(OC)ccc2c1[N+](=O)[O-] | -53% | 0% | 25% | 12%[57.1 µM]
O=c1[nH]c(=O)n([C@H]2C[C@@H](O)[C@@H](CO)O2)cc1F | 27% | nt | nt | 4%
NC(=O)c1sc2nc(-c3ccco3)ccc2c1N | 45µM* | 2% | 2%[46.1 µM] | 7%
CCCCC(=NCCc1c(C)[nH]c2ccccc12)C1=C(O)CC(c2ccccc2)CC1=O (stereo unspecified) | 36% | -2% | 7.9µM* | -1%
Cc1ccc(NC(=O)c2noc3c2CCC3)cc1C | 50µM* | 1% | -15% | 13%
C#CCSc1nccc(-c2nn(-c3ccc(C)cc3)ccc2=O)n1 | 79µM* | -3% | 2%[46.1 µM] | 20%
O=C(O)c1cc(O)c2c(c1)[C@H]([C@H]1c3cc(C(=O)O)cc(O)c3C(=O)c3c(O[C@@H]4O[C@H](CO)[C@@H](O)[C@H](O)[C@H]4O)cccc31)c1cccc(OC3O[C@H](CO)[C@@H](O)[C@H](O)[C@H]3O)c1C2=O (stereo partly specified) | 79µM* | nt | nt | -15%
COC(=O)c1c(NC(=O)/C=C/C(=O)O)sc(C)c1-c1ccc(C(C)C)cc1 | -8%[57.1 µM] | -4% | 13µM* | 4%[57.1 µM]
COCC1CCCN(C(=O)c2cc(COc3ccc(C(C)=O)cc3)on2)C1 (stereo unspecified) | ? | nt | nt | 0%
O=C1C=C(N2CCOCC2)c2ccccc2C1=O | ? | 13µM* | nt | 25µM*
O=C1ON=C(c2cccc([N+](=O)[O-])c2)/C1=C/c1ccc(O)cc1 | 7.9µM* | -6% | 10µM* | -17%[57.1 µM]
NN/C(=C\[N+](=O)[O-])Nc1ccc(Cl)cc1 | 16µM* | -4% | 2% | 0%
NC(=O)c1ccc(NC(=O)Cc2ccc(S(=O)(=O)N3CCCCC3)cc2)cc1 | 11% | nt | nt | 2%
COc1cc2nc(N3CCCCC3)nc(NC3CCN(Cc4ccccc4)CC3)c2cc1OC | 1% | nt | nt | 39%
COC(=O)/C=C/c1cc(F)ccc1S(=O)(=O)Nc1ccccc1 | -9% | nt | nt | -4%
SMILES | TrxR1 inh | GALK inh | NPSR antagonist | TrxR1 substrate
O=C(CSc1nc(-c2ccccc2)cn1-c1ccccc1F)Nc1ccc(F)cc1 | 21%[57.1 µM] | nt | nt | 2%[57.1 µM]
O=C(Nc1ccc(OC(F)F)cc1)c1ncc(Cl)c(Cl)c1Cl | 24%[57.1 µM] | 0% | -24% | -2%[57.1 µM]
CC1=C(/C=C/C(C)=C/C=C/C(C)=C/CO)C(C)(C)CCC1 | 50µM* | nt | nt | 0%
O=C(OCn1ncc(Br)c(Br)c1=O)c1ccccc1Cl | ? | -9% | 2.5µM* | 7%
CC(=NCCc1c(C)[nH]c2ccc(C)cc12)C1=C(O)CC(c2ccccc2)CC1=O (stereo unspecified) | 8% | 1% | -47% | -3%
O=S(=O)(NCCc1csc2nc(-c3ccc(F)cc3)nn12)c1ccc2c(c1)OCCO2 | 3%[57.1 µM] | nt | nt | -10%[57.1 µM]
COc1ccc(-n2c(-c3ccc(Cl)cc3)c[n+]3c2CCc2ccccc2-3)cc1 | 2%[57.1 µM] | 1% | -15% | 2%[57.1 µM]
Cc1ccc(C(=O)Oc2oc(-c3ccccc3)nc2C=Nc2ccc(N(C)C)cc2)cc1 | ? | -1% | -51% | -1%
